A selection: hits, their analogues and other compounds. The true share with any hit is near 1.9%.
Glyco luc inh – blocks N-linked glycosylation in D54 reporter cells; D54 ERlucT glycosylation luciferase reporter, 24 h; percent of 100 nM tunicamycin response; reporter increase, % at 12.5 µM; 360,000 compounds, 0.23% hits;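 active means mean luciferase reporter signal, scaled so untreated is 0 and the glycosylation-blocking control 100, at or above a set limit in every replicate; inconclusive means mean reaches the limit but not every replicate does; inactive means mean below the limit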;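 further: luciferase carries N-glycosylation sites so blocking glycosylation raises the light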
ATG4B inh – inhibitors of human ATG4B cysteine protease; AID 504462; inhibition, % at 8.33 µM; ATG4B cleavage of LC3-PLA2, NBD-HPC fluorescence, 1 h; Q9Y4P1; 340,000 compounds, 0.51% hits; in the data active means inhibition above about 40%
Target sequence (Q9Y4P1 whole entry, looked up): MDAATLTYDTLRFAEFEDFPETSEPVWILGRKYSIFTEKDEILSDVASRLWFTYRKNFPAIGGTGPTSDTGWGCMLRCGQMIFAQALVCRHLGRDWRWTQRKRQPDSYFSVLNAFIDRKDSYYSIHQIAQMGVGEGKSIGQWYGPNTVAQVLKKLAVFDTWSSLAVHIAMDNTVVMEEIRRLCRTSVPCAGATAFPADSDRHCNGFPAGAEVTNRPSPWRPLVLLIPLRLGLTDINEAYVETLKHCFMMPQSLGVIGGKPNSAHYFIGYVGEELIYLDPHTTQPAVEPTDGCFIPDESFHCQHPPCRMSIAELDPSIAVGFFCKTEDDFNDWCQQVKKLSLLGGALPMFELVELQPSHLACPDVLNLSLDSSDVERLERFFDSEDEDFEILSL
CaV13 FRET inh – Primary screen for inhibitors of IQ motif and Ca2+-dependent inactivation inhibitor domain binding in CACNA1D, Förster resonance energy transfer in living cells, …; 340,000 compounds, 0.098% hits; inhibition, % at 12.3 µM; HEK cells, CFP/YFP FRET ICDI-IQ, plate reader, 10 min; percent FRET-ratio fall versus neutral wells;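 active means mean replicate inhibition of at least 30% and at least 1% of replicates passing that level; inconclusive means only one of the two criteria is met; inactive means neither criterion is met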
DSG3 Ab inh – blocks pemphigus antibody binding to human desmoglein-3. P32926. DSG3-coupled beads, scFv-anti-DSG3-GFP binding, flow cytometry; stronger effect = lower value. binding (percent of control), % at 10 µM. 310,000 compounds, 0.48% hits. AID 588358;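 active means binding more than 3 SD below its plate's average and above zero; inconclusive means below that plate limit but binding exactly zero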
NSD2 HMT inh – inhibitors of human histone methyltransferase NSD2; NSD2 peptide methylation, AlphaScreen, 120 min; 310,000 compounds, 0.54% hits; inhibition, % at 12.5 µM; O96028; in the data active means inhibition above about 50%
Vif inh – inhibitors of HIV Vif; HEK293T cells, Vif self-association by quenched fluorescence, imaging, 24 h; inhibition, % at 7.49 µM; 340,000 compounds, 0.35% hits; AID 602346; in the data active means inhibition above about 50%, passing the limit was not always enough; inconclusive means no clear call, values can overlap the other calls; inactive means below about 31%
Alpha artifact – AlphaScreen assay artifact in NSD2 counter-screen; shares compounds with NSD2 HMT inh; AlphaScreen artifact counterscreen, preloaded methylated H4 peptide; AC35, µM (series often up to 10 µM); 1,500 compounds, 9.4% hits; AID 1053174; call rule not given here
Numbers stand for hits; - = inactive; ? = inconclusive; . = no result given.

SMILES	Glyco luc inh	ATG4B inh	CaV13 FRET inh	DSG3 Ab inh	NSD2 HMT inh	Vif inh	Alpha artifact
CCN1CCN(c2ccc(S(=O)(=O)N3CCCCC3)cc2NC(=O)Cc2c(F)cccc2Cl)CC1	-	-	-	-	-	-	.
Clc1cccc(Cl)c1C1=NOC(c2nnc(-c3ccccc3)o2)C1 (stereo not drawn)	-	-	-	-	.	-	.
COc1ccc2c(c1)[C@@H]1[C@H](CO2)[C@H](c2ccccc2)[C@]2(C)C(=O)NCC(=O)N12	-	-	-	-	.	-	.
Cc1cccc(NC(=O)Cn2nc(C(F)(F)F)cc2C2CC2)c1	-	-	-	-	-	-	.
Cc1cc(C)nc(N2CCC(C(=O)N(C)CCc3ccccc3)CC2)n1	.	.	.	.	60	.	-
C=CCOc1ccc(NC(=O)C2CC(=O)N(C(C)C)C2)cc1 (stereo not drawn)	-	-	-	?	56	-	-
Cn1cc([N+](=O)[O-])c(C(=O)Nc2ccc3nc(-c4ccccc4)[nH]c3c2)n1	-	-	-	-	-	-	.
Nc1cc(S(=O)(=O)O)cc2ccc(S(=O)(=O)O)cc12	-	-	-	-	102	-	-
CC1(CC(=O)N/N=C/c2cc([N+](=O)[O-])c(O)cc2O)OCCO1	-	-	-	-	60	-	-
CCN1CCc2nc3ccccc3c(C(=O)Nc3ccc(NC(C)=O)cc3)c2C1	-	-	-	-	59	.	-
O=C(Nc1ccc(O)cc1)C1CC=CCC1 (stereo not drawn)	-	-	-	-	126	-	-
CNCc1cc(Br)c(OCC(=O)Nc2ccccc2OC)c(OC)c1	-	-	-	-	73	-	-
CCOC(=O)Cn1c(=N)n(Cc2ccccc2)c2ccccc21	-	-	.	-	-	-	.
CCCN(CCC)c1nc2ccccc2n2c(C)nnc12	-	-	-	-	-	-	.
Cc1nc(NC(=O)c2oc3ccccc3c2C)sc1C(=O)N(C)C	-	-	-	-	-	-	.
CCCn1c(N)c(N(CCOC)C(=O)c2cc3c(s2)CCC(CC)C3)c(=O)[nH]c1=O (stereo not drawn)	-	-	-	-	-	-	.
O=C1c2c(O)ccc(O)c2C(=O)c2c(NCCNCCO)ccc(NCCNCCO)c21	-	-	-	-	92	-	2µM
O=C(NC12CC3CC(CC(C3)C1)C2)c1ccc(N2CCNCC2)c([N+](=O)[O-])c1	-	-	-	-	-	-	.
COCCN1CC(=O)N2C(c3cccc(C)c3)c3[nH]c4ccccc4c3C[C@H]2C1=O (stereo partly drawn)	-	-	-	-	52	-	-
CN(C(=O)CSc1cccc[n+]1[O-])c1ccccc1	-	-	-	.	-	-	.
COc1ccc(Nc2oc(COc3ccccc3OC)nc2C#N)cc1	-	-	-	-	51	-	-
CC(Cc1c[nH]c2ccccc12)C(=O)NCc1ccco1 (stereo not drawn)	-	-	-	-	63	-	-
CCOC(=O)N1CCN(C(=O)c2c(-c3ccccc3)noc2C)CC1	-	-	-	-	.	-	.
CCOC(=O)NCCc1c(C)nc2c(c(C)nn2C(C)(C)C)c1C	-	-	-	-	68	-	-
COc1ccc(-n2c(C)cc(C(=O)COC(=O)Cn3cnc4ccccc43)c2C)cc1	-	-	-	.	.	-	.
SMILES	Glyco luc inh	ATG4B inh	CaV13 FRET inh	DSG3 Ab inh	NSD2 HMT inh	Vif inh	Alpha artifact
O=C(Nc1ccc(OC(F)F)cc1)c1cc(S(=O)(=O)N2CCOCC2)ccc1F	-	-	.	-	-	-	.
COc1cccc(NC(=O)c2ccc3c(c2)OCCO3)c1	-	-	-	-	113	-	-
C(=N\Nc1nc2ccccc2[nH]1)/c1ccc2c(c1)OCO2	-	-	-	-	-	-	.
CS(=O)(=O)N(CC(=O)NCc1ccc2c(c1)OCO2)c1cccc(Cl)c1	-	-	-	-	106	-	-
CCCc1ccc(Oc2coc3cc(OCC(=O)Nc4ccccc4C)ccc3c2=O)cc1	-	-	-	-	-	-	.
CC(C)n1c(NCc2nc3ccccc3n2C)nc2ccccc21	-	-	-	.	120	-	-
COc1ccc(CC(=O)OCC(=O)NNC(=O)c2ccccc2)cc1	-	-	-	-	-	-	.
COc1cc2[nH]c(Cl)c([N+](=O)[O-])c2cc1OC	-	-	-	-	95	-	-
CCCCC1=CC2=CC(=O)C(C)(OC(=O)CC)C(=O)C2=CN1c1ccccc1 (stereo not drawn)	-	-	.	-	.	-	.
O=C(CNC(=O)c1ccco1)NCC(=O)OCc1ccccc1Cl	-	-	-	.	56	-	-
CC(C)(C#N)NC(=O)C1CCCN1S(=O)(=O)c1ccc2ccccc2c1 (stereo not drawn)	-	-	-	-	109	-	-
Cc1cccc(-n2c3nc(=O)[nH]c(=O)c-3cc3cc([N+](=O)[O-])ccc32)c1	-	-	-	-	58	-	-
O=C(Nc1ccc(S(=O)(=O)Nc2ncccn2)cc1)c1ccccc1NS(=O)(=O)c1ccc(Cl)cc1	-	-	-	-	.	-	.
CCOC(=O)c1sc(=S)n(Cc2ccccc2)c1N	-	-	.	-	-	.	.
Cn1c(COc2ccc(Cl)cc2)nnc1SCC(=O)NC1CCCCC1	-	-	-	-	51	-	-
COc1ccc2noc3c2c1C(=O)c1ccccc1-3	?	-	-	-	108	-	-
Cc1oc(-c2ccccc2Cl)nc1CS(=O)CC(=O)NCc1ccc(Cl)cc1 (stereo not drawn)	-	-	-	-	-	-	.
COc1ccc(N2CCOCC2)c(NC(=O)c2ccc3c(c2)OCO3)c1	-	-	-	-	53	-	-
CC(=O)N=Cc1c(C)c(C#N)c(=O)n(C)c1O	-	-	-	-	101	-	-
C/C(CC(=O)NCCCN1CCOCC1)=N\NC(=O)COc1ccc(Cl)cc1	-	-	-	-	65	-	-
O=C(NCc1ccc(Cl)cc1)c1ccc(S(=O)(=O)N2CCCCC2)cc1	-	-	-	-	53	-	-
O=C(Cc1ccc(Br)cc1)Nc1ncc([N+](=O)[O-])s1	-	-	-	-	50	-	-
O=C(Nc1ccc(S(=O)(=O)Nc2ncccn2)cc1)C1CC(=O)N(c2ccc(Cl)cc2)C1 (stereo not drawn)	-	-	-	-	76	56	-
Cc1ccc(CSc2nc3c(c(=O)[nH]2)C(c2ccncc2)C2=C(CCCC2=O)N3)cc1 (stereo not drawn)	-	-	-	-	127	-	-
Cc1ccc(C)c(-n2c3nc(=O)[nH]c(=O)c-3cc3cc([N+](=O)[O-])ccc32)c1	-	-	-	-	60	-	-
COC(=O)C1=C(C)N(Cc2ccco2)C(=O)/C1=C\c1ccc([N+](=O)[O-])cc1	-	-	-	.	-	-	.
CCn1c(N2CCN(S(=O)(=O)c3ccccc3)CC2)nc2ccccc21	-	-	-	-	-	-	.
